What all share (conditions): concentration: 1 μM, replicates: in singlicate; n = 1
Assay [1] relates to DAPK2.
In assay [2] the test system is DAPK3.
For assay [3], the system named is T1, DCAMKL1.
T1 construct: gene DCLK1

Assay [4] deals with T2, DCAMKL2.
T2 construct: gene DCLK2

Assay [5] deals with T3, DCAMKL3.
T3 construct: gene DCLK3

For assay [6], the system named is DDR1.
Assay [7] has as its system DDR2.
The test system of assay [8] is T4, DLK.
T4 construct: gene MAP3K12

The test system of assay [9] is T5, DMPK2.
T5 construct: gene CDC42BPG

Assay [10] has as its system DMPK.
Assay [11] has as its system T6, DRAK1.
T6 construct: gene STK17A

For assay [12], the system named is T7, DRAK2.
T7 construct: gene STK17B

Assay [13] deals with DYRK1A.
The subject of assay [14] is DYRK1B.
Assay [15] has as its system DYRK2.
Assay [16] has as its system EGFR.
Assay [17] deals with EIF2AK1.
Assay [18] concerns EPHA1.
Assay [19] deals with EPHA2.
In assay [20] the test system is EPHA3.
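Note: KINOMEscan kinase panel screen.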

Turning to `Cc1cccc(-c2nc(Nc3cccc(C(N)=O)c3)c3ccccc3n2)n1` [GW876019], the “%Inh” value was 0% in [1]; 17% in [2]; 36% in assay [3]; 0% in assay [4]; 29% in [5]; 29% in [6]. In addition, the “%Inh” value in assay [7] was found to be 8%; in [8], 0%; in assay [9], 0%; in [10], 0%; in assay [11], 8%; in assay [12] it was 28%. For the same compound, the “%Inh” value is on record as 6% in assay [13]; 65% in assay [14]; 34% in assay [15]; 15% in assay [16]; 0% in assay [17]; 57% in [18]. The “%Inh” value in assay [19] is on record as 32%; in [20], 0%.
For `Cc1ccc(NC(=O)Nc2cccc(Cl)c2)cc1-c1ccc(C(=O)Nc2ccncc2)cc1` [GSK1398468], the “%Inh” value amounted to 0% in assay [1]; 22% in assay [2]; 17% in assay [3]; 0% in assay [4]; 0% in assay [5]; 99.7% in assay [6]. Besides, the “%Inh” value in [7] is recorded as 72%; in [8], 25%; in [9] it was 8%; in [10], 0%; in [11], 0%; in [12], 0%. For the same compound, the “%Inh” value in assay [13] amounted to 1%; in assay [14], 21%; in assay [15], 0%; in assay [16] it was 24%; in assay [17] it was 0%; in assay [18], 6%. In addition, the results for the “%Inh” value in [19] and in assay [20] were 3% and 0%, respectively.
For `COc1cccc(-c2cc(-c3c[nH]nc3-c3ccccn3)ccn2)c1` [GW680338], the “%Inh” value in assay [1] stood at 22%; in assay [2], 23%; in [3], 13%; in [4], 0%; in [5], 0%; in assay [6], 3%. For the same compound, the “%Inh” value in assay [7] stood at 37%; in assay [8], 28%; in [9] it was 6%; in assay [10], 0%; in assay [11], 0%; in assay [12], 2%. The “%Inh” value in assay [13] came to 13%; in [14], 14%; in [15] it was 1%; in assay [16] it was 31%; in assay [17], 2%; in [18] it was 0%. Moreover, the “%Inh” value in assay [19] is reported as 0%; in [20], 11%.
On to `Fc1cc(Cl)ccc1Nc1ccnc2cc(-c3ccc(CN4CCCCC4)o3)ccc12` [GW560116], for which the “%Inh” value in assay [1] turned out to be 0%; in assay [2] it was 25%; in assay [3], 0%; in assay [4] it was 14%; in [5], 0%; in [6], 27%. The “%Inh” value in [7] was 36%; in assay [8], 36%; in [9], 0%; in [10], 0%; in assay [11], 33%; in assay [12], 0%. Besides, the “%Inh” value in assay [13] was 0%; in assay [14] it was 0%; in [15] it was 9%; in [16], 27%; in [17], 0%; in assay [18] it was 43%. The “%Inh” value is given as 6% in [19] and 33% in assay [20].
With `CN1C(=O)C(Nc2ccc(Cl)c(C(=O)O)c2)=C(c2ccc(Cl)cc2)C1=O` [SB-404290], the “%Inh” value was 9% in [1]; 14% in assay [2]; 0% in assay [3]; 6% in assay [4]; 10% in assay [5]; 0% in [6]. For the same compound, the “%Inh” value in assay [7], in [8], in assay [9], in assay [10], in assay [11] and in assay [12] was 0% each time. Further, the “%Inh” value is reported as 2% in assay [13]; 0% in [14]; 0% in assay [15]; 0% in [16]; 0% in assay [17]; 5% in assay [18]. Moreover, the “%Inh” value in assay [19] is on record as 0%; in assay [20], 18%.

Values taken from article PMC5540273 (PLoS ONE, 2017).
